About 79,000 compounds went through this panel and 15% of them were active in at least one assay; those are over-represented in the sample as a whole. Rule as the data show it: active = growth inhibition above about 70%; inactive = the rest.
Columns and labels:
[1] = NCI Yeast Anticancer Drug Screen. Data for the rad50 strain (AID 155);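 also: 0% = growth of vehicle-only cultures of the same strain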; conditions: S. cerevisiae rad50 strain growth inhibition, stronger effect = higher value; at 50.0 µM unless noted
Method in brief: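 Relative growth inhibition (compound vs vehicle) was measured in yeast with a defined repair-gene alteration.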

[2] = NCI Yeast Anticancer Drug Screen. Data for the mec2-1 strain (AID 157); conditions: S. cerevisiae mec2-1 strain, stronger effect = higher value; at 50.0 µM unless noted
Method in brief: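 Cells of the genetically defined mec2-1 yeast strain are incubated with test compound. Inhibition of growth is calculated against vehicle-treated controls.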

[3] = NCI Yeast Anticancer Drug Screen. Data for the sgs1 mgt1 strain (AID 161);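 also: 0% = growth of cultures given vehicle only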; conditions: S. cerevisiae sgs1 mgt1 strain, stronger effect = higher value; at 50.0 µM unless noted
Method in brief: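 Read-out: growth inhibition vs vehicle controls. Cells: mutant yeast strain deficient in DNA damage repair.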

[4] = NCI Yeast Anticancer Drug Screen. Data for the cln2 rad14 strain (AID 165);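 also: 0% = growth equal to vehicle treated cultures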; conditions: S. cerevisiae cln2 rad14 strain, stronger effect = higher value; at 50.0 µM unless noted
Method in brief: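 The screen exposed genetically defined yeast (cln2 rad14) to test compounds and scored growth inhibition relative to vehicle-treated controls.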

[5] = NCI Yeast Anticancer Drug Screen. Data for the bub3 strain (AID 167); conditions: S. cerevisiae bub3 mutant strain, stronger effect = higher value; at 50.0 µM unless noted
Method in brief: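 Screening used yeast with an engineered genetic alteration affecting cell cycle control. Compound-exposed cultures were compared with vehicle cultures, and reduced growth was taken as inhibition.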

[6] = NCI Yeast Anticancer Drug Screen. Data for the mlh1 rad18 strain (AID 175); conditions: S. cerevisiae mlh1 rad18 strain growth inhibition, stronger effect = higher value; at 50.0 µM unless noted
Method in brief: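 Compound-treated yeast growth, normalised to vehicle controls. Strain bears defined DNA repair mutations.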

Measured: growth inhibition

CCC[n+]1nc2ccccc2c(=Nc2ccccc2[N+](=O)[O-])[n-]1
inactive: [1] 8.65% | [2] 8.75% | [3] 2.75% | [4] 7.8% | [5] 12.3% | [6] 2.45%

OCCCNCc1ccccn1
inactive: [1] 7.25% | [2] -13.7% | [3] -20.4% | [4] 22.2% | [5] -12.2% | [6] -16.6%

O=C(O)C(=O)Nc1ccccc1
inactive: [1] -4.45% | [2] -15.5% | [3] -5.5% | [4] -34.8% | [5] 1.65% | [6] -5.8%

CC1(C)COC1(c1ccccc1)c1cccnc1 (stereo not given)
inactive: [1] -45.1% | [2] -11.4% | [3] -14.1% | [4] -39.2% | [5] 8.15% | [6] -16.8%

COc1ccc(C2c3c(ccc4ccccc34)Oc3ccc4ccccc4c32)cc1
inactive: [1] -8.05% | [2] -23.6% | [3] 7.5% | [4] 6.85% | [5] 2.85% | [6] -8.45%

— PubChem BioAssay (NCI)
